Screens from PubChem.
DENV2 CPE rescue: DENV2-induced cell death inhibition | 350,000 tested, 1.7% active | AID 651640 | DENV2-infected cells, cytopathic effect rescue, plate reader | CPE inhibition, % at 9.99 µM; in the data active means CPE inhibition above about 20%, passing the limit was not always enough; tested in BHK-21 cells
PvdQ inh: blocks Pseudomonas aeruginosa PvdQ acylase activity. 340,000 tested, 0.063% active. inhibition, % at 10 µM. purified PvdQ acylase, fluorescence plate reader; in the data active means inhibition above about 30%, passing the limit was not always enough
PGC1a acetyl inh: lowers PGC1a acetylation signal in U2OS cells | AlphaScreen anti-acetyl-lysine; with virally co-expressed GCN5 acetyltransferase | inhibition, % at 15.6 µM | 350,000 tested, 0.17% active | AID 651687;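 active means every replicate shows inhibition of at least 40%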
Statin myotox sup: suppression of simvastatin myotoxicity | C2C12 myotubes + simvastatin, ATP luminescence, 48 h; scaled: DMSO 0, geranylgeraniol control 100 | rescue of ATP level, % at 7.49 µM | 330,000 tested, 0.78% active | AID 602340;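 active means mean ATP rescue above about 67%, or every replicate alone reaching that limit, limit read from the data, passing the limit was not always enough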;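 further: myotubes were challenged with 10 µM simvastatin during compound exposure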
miR122 inh: blocks miR-122 activity in Huh7 sensor cells | Huh7 miR-122 Renilla luciferase sensor, 48 h; neutral wells = 0, positive control = 100 | activation (reporter increase), % at 12.5 µM | 340,000 tested, 0.3% active | AID 602342;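 active means mean replicate activation score at least 90 and every replicate individually at or above 90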;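 further: higher luciferase means less miR-122 activity so hits act as miR-122 inhibitors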
Numbers stand for hits; – = inactive; · = not tested or not shown; ! = a repeat was not active; [ ] = remark or other dose. This is a sample that favours compounds with a hit; in the whole collection about 2.2% have one here.

SMILES | DENV2 CPE rescue | PvdQ inh | PGC1a acetyl inh | Statin myotox sup | miR122 inh
C[C@H]1CN([C@@H](C)CO)C(=O)Cc2cc(NC(=O)CCCCCC(=O)Nc3ccccc3N)ccc2O[C@@H]1CN(C)Cc1ccc(Oc2ccccc2)cc1 | – | · | – | 102 | –
CC(=O)NC[C@@H]1[C@H](c2ccc(-c3cccc(F)c3)cc2)[C@H](CO)N1C(C)=O | 25 | · | – | – | –
CCCC(=O)Nc1ccc2c(c1)OC[C@@H](C)N(Cc1ccncc1)C[C@H](C)[C@@H](OC)CN(C)C2=O | 25 | · | · | – | –
C/C(=N\NC(=O)c1ccccc1F)c1cccc(NC(=O)c2ccccc2)c1 | – | – | · | · | –
COC(=O)C[C@H]1CC[C@H]2[C@@H](COc3ccc(NC(=O)c4cnccn4)cc3C(=O)N2C)O1 | 144 | · | – | – | –
C=CCN1C(=O)C2C(C(=O)NC)C3C=CC2(O3)C1C(=O)NCc1ccc(OC)cc1 (centres undefined) | · | – | – | 105 | –
C[C@H](NC(=O)[C@@H]1[C@@H](CO)[C@@H]2Cn3c(ccc(-c4ccncc4)c3=O)[C@H]1N2C)c1ccccc1 | – | · | – | – | –
CN(C)c1ccc(/C=N/N2CCN(Cc3ccccc3Cl)CC2)cc1 | 55 | – | – | – | –
CC(=O)N1[C@H](CO)[C@@H](c2ccccc2)C12CN(Cc1cc(F)ccc1F)C2 | – | · | – | · | ·
CC(C)(C)C1C/C(=C/c2ccccn2)C(=O)/C(=C/c2ccccn2)C1 (centres undefined) | · | – | – | 116 | –
C[C@H](CO)N1C[C@H](C)[C@H](CN(C)Cc2ccc(-c3ccccc3)cc2)Oc2ccc(NS(=O)(=O)c3ccc(Cl)cc3)cc2CC1=O | · | · | – | – | –
COc1ccc(S(=O)(=O)N(C)C[C@H]2Oc3ccc(NC(=O)C4CCCCC4)cc3CC(=O)N([C@H](C)CO)C[C@@H]2C)cc1 | – | · | – | – | –
COc1cccc2c1C(CO)N1C(C#N)C3CC(C(=O)O)C(C1C2)N3C (centres undefined) | – | – | 66 | – | –
O=C(C[C@@H]1CC[C@H]2[C@@H](COC[C@@H](O)CN2C(=O)c2ccccc2F)O1)NCc1ccc(Cl)cc1 | – | · | – | – | –
CCNC(=O)[C@@H]1[C@@H](CO)[C@@H]2Cn3c(ccc(-c4ccccc4F)c3=O)[C@H]1N2Cc1cccnc1 | – | · | · | – | –
CCCNC(=O)C1(C)CCCN(Cc2ccc(Cl)cc2)C1 (centres undefined) | – | · | – | – | –
Cc1noc(C)c1S(=O)(=O)Nc1ccc2c(c1)C(=O)N([C@@H](C)CO)C[C@H](C)[C@@H](CN(C)S(=O)(=O)c1ccccc1)O2 | – | · | – | – | –
c1ccc(CCCCN2C(Nc3ccccc3)=NC[C@@H]2Cc2ccccc2)cc1 | 24 | – | – | – | –
O=c1[nH]c(=S)c2[nH]c(=S)n(-c3ccccc3)c2[nH]1 | · | – | – | 98.6 | –
C[C@@H]1CN([C@H](C)CO)C(=O)c2cc(NS(=O)(=O)c3ccc(F)cc3)ccc2O[C@@H](C)CCCCO[C@H]1CN(C)C(=O)Nc1ccc(F)cc1 | – | · | – | · | –
C[C@H](CO)N1C[C@H](C)[C@@H](CN(C)C(=O)CCN2CCCCC2)Oc2ncc(C#Cc3ccccc3)cc2C1=O | – | · | – | – | –
Cc1ccnc2nc(C(=O)OCC(=O)c3ccccc3)nn12 | – | – | – | 111.6 | –
CC(C)C[C@@H](CN(N=O)[C@@H](Cc1ccccc1)CN(C)N=O)N(CCc1ccccc1)N=O | – | – | – | – | –
COc1ccc(NC(=O)Nc2ccc3c(c2)CC(=O)N([C@@H](C)CO)C[C@@H](C)[C@@H](CN(C)S(=O)(=O)c2ccc(F)cc2)O3)cc1 | 29.3 | · | – | – | –
CCOC(=O)[C@H]1[C@H]2COc3ccc(Cl)cc3[C@@H]2N2C(=O)c3ccccc3NC(=O)[C@@]12C | – | – | – | 135.3 | –
SMILES | DENV2 CPE rescue | PvdQ inh | PGC1a acetyl inh | Statin myotox sup | miR122 inh
C[C@H](CO)N1C[C@H](C)[C@H](CN(C)S(=O)(=O)c2ccc(Cl)cc2)OCCCC[C@H](C)Oc2ccc(NC(=O)CCCN(C)C)cc2C1=O | 21 | · | – | – | –
Cc1ccc(S(=O)(=O)NNC(=O)c2snnc2C)cc1 | · | – | – | 128 | –
O=C(Cc1cccnc1)N1CC(=O)N2[C@@H](CO)[C@@H](c3ccc(C#CC4CC4)cc3)[C@@H]2C1 | – | · | – | · | ·
O=C(Nc1cccc(NC(=O)c2ccccc2F)c1)c1ccccc1 | – | – | – | 106.6 | –
CCCn1c(=O)c(C(=O)NNS(=O)(=O)c2ccc(C)cc2)c(O)c2ccccc21 | 35 | – | – | – | –
O=C(CSc1nc(-c2ccccc2)c(-c2ccccc2)o1)Nc1nncs1 | · | – | – | 102 | –
COc1ccc(CC(=O)N/N=C(\C)c2cccnc2)cc1OC | – | – | · | – | ·
CC(=O)N1CCCCN2[C@H](CO)[C@H](c3ccc(C#Cc4ccccc4F)cc3)[C@H]2C1 | – | · | – | · | –
COc1ccc(NC(=O)N(C)C[C@@H]2OCc3cn(nn3)CCCC(=O)N([C@H](C)CO)C[C@@H]2C)c(OC)c1 | – | · | – | – | –
Cc1ccc(S(=O)(=O)N2[C@@H](c3ccc(Br)cc3)C(C(=O)O)=CC[C@H]2c2ccc(C(C)C)cc2)cc1 | 23 | – | – | – | –
COc1ccc(S(=O)(=O)N(C)C[C@H]2Oc3ccc(NC(=O)Nc4ccc5c(c4)OCO5)cc3CC(=O)N([C@@H](C)CO)C[C@@H]2C)cc1 | 96.8 | – | – | – | –
Cc1ccc(S(=O)(=O)N(C)C[C@@H]2OCCCC[C@H](C)Oc3ccc(NS(=O)(=O)c4c(C)noc4C)cc3C(=O)N([C@H](C)CO)C[C@@H]2C)cc1 | 89.5 | · | – | · | –
COc1ccc(NC(=O)/C(Cl)=C(/Cl)S(=O)Cc2ccc(Cl)cc2)cn1 (centres undefined) | – | – | 100.2 | – | –
Cc1c(C(=O)NCc2cccc(C(F)(F)F)c2)sc(=O)n1Cc1ccc(F)cc1 | – | · | · | – | ·
O=C(C[C@@H]1CC[C@H]2[C@@H](COC[C@@H](O)CN2Cc2ccc3c(c2)OCO3)O1)N1CCOCC1 | 30 | · | – | – | –
CCN1CCN(C(=O)c2cc3cc4cc(OC)ccc4nc3s2)CC1 | · | – | – | 73 | –
CCS(=O)(=O)Nc1ccc2c(c1)C(=O)N(C)C[C@@H](OC)[C@@H](C)CN(Cc1nccs1)[C@@H](C)CO2 | – | · | – | – | –
C[C@@H]1CCCCO[C@H](CN(C)Cc2ccccc2)[C@@H](C)CN([C@@H](C)CO)C(=O)c2cc(NC(=O)c3ccccc3)ccc2O1 | 54.0 | · | – | · | –
CC(=O)c1cccc(NC(=S)N2CCc3ccccc32)c1 | – | – | · | · | ·
CC(=O)c1cccc(NC(=O)C(C)N2CCc3ccccc3C2)c1 (centres undefined) | – | – | – | – | 128.3
Cc1noc(C)c1NC(=O)N[C@H]1C=C[C@H](CC(=O)N2CCCCC2)O[C@@H]1CO | – | · | – | – | ·
COC(=O)[C@]12CCCCC=C1N(Cc1ccco1)C(=O)[C@H](CC(=O)N1CCC(c3ccccc3)CC1)C2 | – | · | · | · | ·
CC1(C(=O)NCc2ccccc2)Cc2c(-c3ccc(C(N)=O)cc3)ccnc2O1 (centres undefined) | – | · | · | – | –
C[C@H]1CN([C@@H](C)CO)C(=O)c2cc(C3=CCCC3)cnc2O[C@@H]1CN(C)Cc1ccc(F)cc1 | – | · | – | – | –
O=C(c1ccncc1)N1CC(=O)N2[C@@H](CO)[C@H](c3ccc(/C=C/c4ccccc4)cc3)[C@@H]2C1 | – | · | – | · | ·
